PERK inhibitor: block of dimerizer-induced PERK translation repression, primary screen, PERK inhibitor project, CHO PERK-DD cells, SEAP luminescence, HTS; CHO PERK-DD fusion, SEAP luminescence translation reporter; inhibition, % at 5.6 µM; 220,000 tested, 0.17% active; AID 1416, 2008;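 active = inhibition above the mean inhibition of all tested compounds plus 3 SD, set separately per screening campaign, cut at about 2.9% in these data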;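 also: PERK kinase domain activated by AP20187 dimerizer at 100 nM; 0% = DMSO with dimerizer and 100% = rapamycin at 8.4 µM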
MLLE-PAM2 inh: inhibitors of PABP1 MLLE–PAM2 peptide binding, primary screen, biochemical, fluorescence polarization, FITC-PAM2, GST-MLLE | 360,000 tested, 0.36% active | inhibition, % at 20 µM | AID 588489, 2011; in the data active = inhibition above about 35%, passing the limit was not always enough;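 also: plate controls were DMSO wells with GST-MLLE for no effect and wells lacking GST-MLLE protein for full effect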
PABP polyA inh: PABP poly(A) RNA binding inhibitors, primary screen, biochemical, fluorescence polarization, uHTS; calls only at 35 µM; AID 2014, 2009; 290,000 tested, 1% active;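 also: calls also rest on retests at 20 µM and on dose response follow-up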
eIF4H inh: human eIF4H binding inhibitors, primary screen, translation initiation inhibitor project, biochemical, uHTS, fluorescence polarization | eIF4H fluorescence polarization binding assay | Eukaryotic translation initiation factor 4H (Homo sapiens), Q15056 | 290,000 tested, 0.94% active | AID 2012, 2009 | inhibition, % at 35 µM;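 also: calls also rest on retests at 20 µM and on dose response follow-up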
eIF4E-4G inh: eIF4E–eIF4G protein interaction inhibitors, primary screen, biochemical, uHTS, TR-FRET, eIF4GI fragment | TR-FRET eIF4E-eIF4GI(517-606) binding, 2 h | inhibition, % at 21.7 µM | 220,000 tested, 0.37% active | AID 782, 2007;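 active = inhibition above about 30%, limit read from the data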;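 also: 0% = full FRET control wells and 100% = background wells lacking eIF4GI fragment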
Starred values were filed as active, the others as inactive; i = inactive; ? = inconclusive; . = not tested or not shown; + = active, no number; [ ] = remark or other dose. This is a sample that favours compounds with a hit; in the whole collection about 1.6% have one here. Unless noted, no rule for the calls is given here.

SMILES	PERK inhibitor	MLLE-PAM2 inh	PABP polyA inh	eIF4H inh	eIF4E-4G inh
O=C(OCc1cn([C@@H]2CN(Cc3cccs3)[C@@H](c3ccc(Cl)cc3)C[C@H]2O)nn1)c1ccccc1	.	-14	.	.	.
O=C(NC(=S)Nc1ccc(N2CCOCC2)cc1)c1ccccc1	0	20	i	2	3
Cc1c(NC(=S)NC(=O)c2cccc3ccccc23)cccc1C(=O)O	.	44*	i	-10	.
COC(=O)c1ccc(Cn2c(C)c(C(=O)NCc3cccs3)sc2=O)o1	.	15	.	.	.
CCCCNC(=O)Oc1c(Br)cc2sc(=O)oc2c1Br	1	.	+	96*	3
O=C(NC(=S)NCc1cccnc1)c1cc2ccccc2o1	0	32	i	-5	2
CCN=C1S/C(=C\c2ccc(-c3cccc(C(=O)O)c3)o2)C(=O)N1CC	1	9	i	64*	3
CSc1nccc(NC(=O)c2cccc(Br)c2)n1	.	13	i	-6	.
N#C/C(=C\c1cc(O)c(O)c(O)c1)C(N)=O	1	-12	+	54*	5
Cc1csc(NC(=O)CS(=O)(=O)c2ccccc2)n1	1	-11	+	83*	-2
CC[C@@]1(C(=O)OC)N[C@H](CN(C)C(=O)NC(C)C)[C@@H]2C(=O)N(C)C(=O)[C@@H]21	.	12	.	.	.
C[C@H]1O[C@@H](O[C@H]2CC[C@@]3(C)C(CC[C@]4(C)C3C=C[C@]35OC[C@@]6(CCC(C)(C)C[C@H]63)[C@@H](O)C[C@]54C)[C@]2(C)CO)[C@H](O)[C@@H](O[C@@H]2O[C@H](CO)[C@@H](O)[C@H](O)[C@H]2O)[C@H]1O (some centres undefined)	.	5	.	.	.
S=c1[nH]nc(-c2cccc(Cl)c2)n1/N=C/c1ccco1	1	.	i	14	3
Cc1c(Cl)cccc1NS(=O)(=O)c1ccc2c(c1)C1C=CCC1C(c1ccc(C(=O)O)cc1)N2 (centres undefined)	1	-11	i	88	50*
Cc1ccc(C)c(S(=O)(=O)NCC(=O)OCC(=O)Nc2sccc2C(N)=O)c1	.	0	.	.	.
Cc1cc(F)ccc1NS(=O)(=O)c1c(C(=O)N2CCOCC2)c(C)n(C)c1C	.	-4	i	-11	.
O=C(Nc1nccs1)c1cc(-c2ccco2)nc2ccccc12	0	-4	+	58	36*[fluorescence artefact?]
CCOC(=O)C(C)N1C(=O)S/C(=C\c2ccc(-c3ccccc3C(=O)O)o2)C1=O (centres undefined)	.	-6	+	101*	.
COc1ccc(NS(=O)(=O)c2ccc(F)c(Cl)c2)cn1	.	47*	?	?	.
O=C(CNC(=O)N1CC(=O)Nc2ccccc21)Nc1ccc(F)c(Cl)c1	.	6	i	-2	.
CCOC(=O)N1C=CC=C[C@@H]2[C@@H](N3C(=O)c4ccccc4C3=O)C(=O)N21	1	9	+	0	3
COc1ccc(Cn2c3nc4ccccc4nc3c3c(=O)n(Cc4ccco4)c(C)nc32)cc1	.	.	+	54*	.
CCOC(=O)c1c(NC(=O)C(Sc2ccccc2)c2ccccc2)sc(C(N)=O)c1C (centres undefined)	1	19	i	-10	-24
Cc1ccc(/C=c2\sc3nc(-c4cccs4)nn3c2=O)o1	0	-12	+	79*	0
O=C1c2ccccc2C(=O)N1CC1=CCS(=O)(=O)C1	0	39*	i	-7	-1
SMILES	PERK inhibitor	MLLE-PAM2 inh	PABP polyA inh	eIF4H inh	eIF4E-4G inh
Oc1ccc(-c2[nH]ncc2-c2cccc3cccnc23)c(O)c1	-1	-1	i	-4	92*
CCN(CCC#N)c1ccc(/C=N/Nc2nc(C)cc(=O)[nH]2)c(C)c1	0	0	+	2.2*	2
Cc1ccc(-c2cc(-c3ccccc3Cl)c(C#N)c(N)n2)o1	1	-16	+	66*	2
COc1cccc2sc3ccc(NCc4ccc5c(c4)OCO5)cc3c(=O)c12	.	8	i	52*	.
CCCCn1c(N)c(N(CCC(C)C)C(=O)c2cc(-c3ccco3)nc3ccccc23)c(=O)[nH]c1=O	.	4	+	60*	.
O=c1cc(CN2CCc3ccccc32)nc2sccn12	0	1	i	19	-19

Compound activity deposited in PubChem BioAssay by several laboratories.
